# From PubChem BioAssay AID540355 (National Center for Advancing Translational Sciences (NCATS), 2011)
# The list shows a part of the results. Inconclusive results are not listed. Active and inactive are the calls of the source. The call rests on the fitted dose curve; in most records, active means well fitted inhibition curve with a large enough effect; inconclusive means small, poorly fitted or top-dose-only effect; inactive means no such curve, though single readings can be large or run the other way.
# Target: 4'-phosphopantetheinyl transferase Sfp (Bacillus subtilis (strain 168)) (UniProt P39135)
# Experiment: Gel-Based Assay for Inhibitos of Bacillus subtilis Sfp phosphopantetheinyl transferase (PPTase): Chemistry Optimization Followup
# Details: purified Sfp PPTase, gel-based product detection; series mostly up to 250 µM; activity change, negative = inhibition: at the top concentration
# From the text: The covalent attachment of a phosphopantetheinyl (4'-PP) arm to a variety of synthases and other proteins is a key posttranslational protein modification. The 4'-PP is installed on the proteins post-translationally from coenzyme A (CoA) on a conserved serine residue by action of phosphopantetheinyl transferase (PPTase) enzymes. Phosphopantetheinylation is essential for synthase activity, and removal of the PPTase gene precludes natural product synthesis in microorganisms, or in the case of fatty acid biosynthesis, renders the organism unviable. PPTase enzymes belong to a distinct structural superfamily. Within bacteria, these enzymes are grouped into two classes based upon primary structure, the AcpS-Type and Sfp-Type PPTases.
# Sfp-type PPTases, corresponding to an activator of surfactin production in Bacillus subtilis, are responsible for modifying type I polyketide and nonribosomal peptide synthases of prokaryotes. Sfp-type PPTases are responsible for the activation of a variety of pathogen-associated virulence factors. Among these compounds are toxins such as mycolactone from Mycobacterium ulcerans, siderophores such as vibriobactin from Vibrio cholerae or mycobactin from Mycobacterium tuberculosis, as well as the mycolic acids which form the waxy cell wall of Mycobacteria. The biosyntheses of these natural products are considered attractive targets for drug design.
# In this assay, compounds were evaluated by monitoring of fluorescence transfer to whole carrier protein substrates via polyacrylamide gel electrophoresis. See Yasgar, et al. (PMID: 20094656) for further details on assay. This assay was used to evaluate follow-up compounds from the primary screen (AID: 1490).
# NIH Chemical Genomics Center [NCGC]
# NIH Molecular Libraries Probe Centers Network [MLPCN]
# Assay Submitter (PI): Michael Burkart, University of California, San Diego
# A DMSO solution of confirmed hits (0.5 microL) was added to a 1.33X enzyme solution (15 microL, containing 26.6 nM Sfp, 66 mM HEPES, 13.3 mM MgCl2, 0.0133% NP-40, 0.133% BSA, pH 7.6). After a 10 minute incubation, the enzymatic reaction was initiated by the addition of 4 X substrate solution (4 microL, containing 50 microM Rhodamine CoA and 50 microM apo-Actinorhodin-ACP). The reactions were terminated after a 30 minute incubation at room temperature by the addition of 2X quench solution (20 microL, containing 4 M Urea, 25 mM EDTA, 0.004% phenol red, pH 8.0). Samples were separated under native conditions on a 20% polyacrylamide gel using standard Laemmli conditions. Following the run, gels were imaged with a Chemi-Doc Plus imager (Bio-Rad, Hercules, CA) and band intensity quantified using the ImageJ software package. Pixel density values were normalized to control wells (SCH202676) and fit with the 4-parameter Hill equation using in-house tools.
# 4'-phosphopantetheinyl transferase Sfp (Bacillus subtilis (strain 168)), sequence (P39135 whole entry, looked up): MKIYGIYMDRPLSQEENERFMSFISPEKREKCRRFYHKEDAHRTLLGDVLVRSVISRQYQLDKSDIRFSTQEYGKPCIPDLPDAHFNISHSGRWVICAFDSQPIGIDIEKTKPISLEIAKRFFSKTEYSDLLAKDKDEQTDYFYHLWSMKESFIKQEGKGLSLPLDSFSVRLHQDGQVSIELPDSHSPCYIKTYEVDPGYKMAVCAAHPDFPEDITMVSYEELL
Structure (SMILES),"activity change, negative = inhibition",Potency
COc1cccc(NC(=S)N2CCN(c3ccccc3C(F)(F)F)CC2)n1,61.4% (inactive),–
Cc1cc(C)nc(NC(=S)N2CCN(c3ccc(Cl)cc3C(F)(F)F)CC2)c1,–,6.75 µM (active)
Cc1cc(C)nc(NC(=S)N2CCN(c3ccc4nonc4c3)CC2)c1,–,10 µM (active)
FC(F)(F)c1cccc(N2CCN(C(=S)Nc3ccncc3)CC2)c1,5.42% (inactive),–
Cc1ccc(N2CCN(C(=S)Nc3cc(C)ccn3)CC2)cc1,–,3.16 µM (active)
COc1cccc(NC(=S)N2CCN(c3ccc(Cl)cc3Cl)CC2)n1,44.2% (inactive),–
Cc1cc(C)nc(NC(=S)N2CCN(c3cccc(C#N)c3)CC2)c1,–,10 µM (active)
COc1ccnc(NC(=S)N2CCN(c3ncc(C(F)(F)F)cc3Cl)CC2)c1,–,3.02 µM (active)
Cc1cc(C)nc(NC(=S)N2CCN(c3cccc(C(F)(F)F)c3)CC2)c1,–,1.58 µM (active)
